Measured values from article PMC7862700, “An all-to-all approach to the identification of sequence-specific readers for epigenetic DNA modifications on cytosine”.

Assays:
Test in all cases: DAPPL (digital affinity profiling via proximity ligation, sequencing); 10 mM Tris-HCl pH 7.5, 50 mM NaCl, 1 mM DTT, 4% glycerol, room temperature, 30 min; GST-TFs on glutathione beads, 16-mer random dsDNA library, 0.1% formaldehyde crosslink after washing; high values mean tight binding
FLI1 = target: T1, FLI1 (Homo sapiens, UniProt Q01543 1-452); details: protein: recombinant; tags: N-terminal GST; dsDNA, one strand shown
T1 sequence: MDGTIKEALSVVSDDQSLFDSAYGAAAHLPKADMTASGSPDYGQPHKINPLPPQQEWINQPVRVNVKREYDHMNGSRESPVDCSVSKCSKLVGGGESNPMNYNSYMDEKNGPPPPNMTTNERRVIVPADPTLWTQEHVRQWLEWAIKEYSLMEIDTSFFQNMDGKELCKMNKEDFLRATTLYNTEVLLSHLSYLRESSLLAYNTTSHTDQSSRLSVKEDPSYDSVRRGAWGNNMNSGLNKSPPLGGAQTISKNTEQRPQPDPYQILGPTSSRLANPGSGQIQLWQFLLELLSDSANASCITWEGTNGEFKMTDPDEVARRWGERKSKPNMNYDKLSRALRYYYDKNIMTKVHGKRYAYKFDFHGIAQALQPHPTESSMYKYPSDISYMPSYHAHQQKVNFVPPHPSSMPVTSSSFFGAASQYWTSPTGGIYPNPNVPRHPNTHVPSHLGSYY
Procedure, shortened: (§1)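 Human transcription factors were made in yeast as GST fusions, captured on glutathione beads and barcoded with DNA. With a tag-only sample included, the pool was incubated with 200 nmole of a random double-stranded 16-mer DNA library in Tris/NaCl/DTT/glycerol buffer at room temperature for 30 min, then crosslinked with 0.1% formaldehyde after washing, ligated by proximity, amplified and sequenced. For binding signal, each hexamer's read frequency for a factor is divided by its frequency for the tag-only sample.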

ELK1 = target: T2, ELK1 (Homo sapiens, UniProt P19419 1-428); details: protein: recombinant; tags: N-terminal GST; dsDNA, one strand shown
T2 sequence: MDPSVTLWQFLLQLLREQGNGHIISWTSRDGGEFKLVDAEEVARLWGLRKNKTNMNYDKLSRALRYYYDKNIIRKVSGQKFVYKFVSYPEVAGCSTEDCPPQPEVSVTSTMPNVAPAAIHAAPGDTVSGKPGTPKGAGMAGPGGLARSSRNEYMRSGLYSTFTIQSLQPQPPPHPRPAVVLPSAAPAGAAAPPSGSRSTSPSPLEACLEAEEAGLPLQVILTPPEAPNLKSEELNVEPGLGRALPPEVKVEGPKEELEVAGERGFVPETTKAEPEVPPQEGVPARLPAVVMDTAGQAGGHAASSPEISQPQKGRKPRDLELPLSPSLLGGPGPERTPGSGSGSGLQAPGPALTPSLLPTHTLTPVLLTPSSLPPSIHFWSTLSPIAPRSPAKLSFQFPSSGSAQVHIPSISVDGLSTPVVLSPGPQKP
Procedure, shortened: as §1

GABPA = target: T3, GABPA (Homo sapiens, UniProt Q06546 1-454); details: protein: recombinant; tags: N-terminal GST; dsDNA, one strand shown
T3 sequence: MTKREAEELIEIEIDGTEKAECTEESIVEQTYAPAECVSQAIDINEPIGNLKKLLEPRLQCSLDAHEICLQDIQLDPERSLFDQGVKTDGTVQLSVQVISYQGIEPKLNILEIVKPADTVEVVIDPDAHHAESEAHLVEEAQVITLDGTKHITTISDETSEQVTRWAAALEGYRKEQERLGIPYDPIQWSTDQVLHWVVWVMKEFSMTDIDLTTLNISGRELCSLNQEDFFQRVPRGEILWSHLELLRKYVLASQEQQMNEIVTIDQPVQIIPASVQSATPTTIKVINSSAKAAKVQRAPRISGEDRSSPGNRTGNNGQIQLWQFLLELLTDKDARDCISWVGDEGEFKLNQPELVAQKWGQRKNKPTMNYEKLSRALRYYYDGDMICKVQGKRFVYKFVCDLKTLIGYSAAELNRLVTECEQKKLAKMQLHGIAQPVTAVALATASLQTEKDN
Procedure, shortened: as §1

ERG = target: T4, ERG (Homo sapiens, UniProt P11308 1-479); details: protein: recombinant; tags: N-terminal GST; dsDNA, one strand shown
T4 sequence: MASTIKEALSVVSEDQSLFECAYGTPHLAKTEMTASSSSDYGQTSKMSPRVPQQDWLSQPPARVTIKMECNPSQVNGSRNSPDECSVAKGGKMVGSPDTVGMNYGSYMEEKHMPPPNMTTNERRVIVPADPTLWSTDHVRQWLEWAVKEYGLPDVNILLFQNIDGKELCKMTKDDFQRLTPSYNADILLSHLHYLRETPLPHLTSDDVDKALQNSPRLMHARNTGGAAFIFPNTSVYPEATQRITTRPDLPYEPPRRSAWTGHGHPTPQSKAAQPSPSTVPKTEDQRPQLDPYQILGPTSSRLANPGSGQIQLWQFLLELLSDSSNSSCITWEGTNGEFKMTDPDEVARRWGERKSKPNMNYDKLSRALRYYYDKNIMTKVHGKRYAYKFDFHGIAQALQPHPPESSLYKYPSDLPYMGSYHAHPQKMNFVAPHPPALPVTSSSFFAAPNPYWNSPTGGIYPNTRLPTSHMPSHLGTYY
Procedure, shortened: as §1

ELF1 = ELF1 (Homo sapiens, UniProt P32519 1-619); details: protein: recombinant; tags: N-terminal GST; dsDNA, one strand shown
Chain of ELF1 (P32519 whole entry): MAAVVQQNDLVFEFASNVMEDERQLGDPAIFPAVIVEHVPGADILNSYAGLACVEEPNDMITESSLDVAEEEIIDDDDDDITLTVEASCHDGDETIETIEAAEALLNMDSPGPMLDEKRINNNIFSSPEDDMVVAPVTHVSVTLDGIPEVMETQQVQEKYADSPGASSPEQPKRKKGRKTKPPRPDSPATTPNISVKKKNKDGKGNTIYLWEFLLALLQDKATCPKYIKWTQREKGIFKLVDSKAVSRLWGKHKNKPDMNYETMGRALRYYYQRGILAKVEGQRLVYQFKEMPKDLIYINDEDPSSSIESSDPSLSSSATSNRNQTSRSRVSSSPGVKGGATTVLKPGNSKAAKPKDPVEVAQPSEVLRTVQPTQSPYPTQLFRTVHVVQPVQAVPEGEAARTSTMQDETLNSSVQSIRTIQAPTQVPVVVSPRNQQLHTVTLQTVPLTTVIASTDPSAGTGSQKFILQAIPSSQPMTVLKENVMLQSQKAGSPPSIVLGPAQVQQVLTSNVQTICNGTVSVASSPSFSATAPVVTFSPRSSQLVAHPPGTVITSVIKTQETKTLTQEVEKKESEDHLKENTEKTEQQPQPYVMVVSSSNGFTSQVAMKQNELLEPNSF
Procedure, shortened: as §1

EHF = target: T5, EHF (Homo sapiens, UniProt Q9NZC4 1-300); details: protein: recombinant; tags: N-terminal GST; dsDNA, one strand shown
T5 sequence: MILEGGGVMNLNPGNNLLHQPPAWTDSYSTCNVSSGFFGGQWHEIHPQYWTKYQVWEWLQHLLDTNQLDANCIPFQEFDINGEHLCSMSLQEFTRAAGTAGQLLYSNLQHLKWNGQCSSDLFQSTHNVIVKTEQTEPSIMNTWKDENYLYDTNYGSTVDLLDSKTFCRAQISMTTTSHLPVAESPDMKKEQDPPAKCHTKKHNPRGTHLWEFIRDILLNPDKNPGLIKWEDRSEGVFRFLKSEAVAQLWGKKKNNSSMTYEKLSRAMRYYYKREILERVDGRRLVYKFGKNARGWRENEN
Procedure, shortened: as §1

SPI1 = SPI1 (Homo sapiens, UniProt P17947 1-270); details: protein: recombinant; tags: N-terminal GST; dsDNA, one strand shown
Procedure, shortened: as §1

SPIB = SPIB (Homo sapiens, UniProt Q01892 1-262); details: protein: recombinant; tags: N-terminal GST; dsDNA, one strand shown
Chain of SPIB (Q01892 whole entry): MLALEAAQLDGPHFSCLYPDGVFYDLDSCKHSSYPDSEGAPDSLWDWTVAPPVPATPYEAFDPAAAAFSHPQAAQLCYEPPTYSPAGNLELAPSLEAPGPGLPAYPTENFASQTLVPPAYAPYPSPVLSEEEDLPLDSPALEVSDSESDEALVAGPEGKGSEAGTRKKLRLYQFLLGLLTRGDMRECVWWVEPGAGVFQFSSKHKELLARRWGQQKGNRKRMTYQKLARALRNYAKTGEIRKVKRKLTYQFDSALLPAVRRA
Procedure, shortened: as §1

ELK3 = target: T6, ELK3 (Homo sapiens, UniProt P41970 1-407); details: protein: recombinant; tags: N-terminal GST; dsDNA, one strand shown
T6 sequence: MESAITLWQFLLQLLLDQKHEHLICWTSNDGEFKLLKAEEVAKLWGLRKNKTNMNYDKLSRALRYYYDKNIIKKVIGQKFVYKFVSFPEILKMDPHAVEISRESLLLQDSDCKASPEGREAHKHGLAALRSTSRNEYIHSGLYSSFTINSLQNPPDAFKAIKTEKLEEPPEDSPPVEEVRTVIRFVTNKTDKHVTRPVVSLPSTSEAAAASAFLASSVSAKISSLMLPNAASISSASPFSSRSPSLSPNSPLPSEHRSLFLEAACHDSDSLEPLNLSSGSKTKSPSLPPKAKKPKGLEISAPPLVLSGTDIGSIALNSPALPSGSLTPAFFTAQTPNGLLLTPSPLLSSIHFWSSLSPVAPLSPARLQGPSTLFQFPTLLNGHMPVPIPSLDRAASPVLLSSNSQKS
Procedure, shortened: as §1

FEV = target: T7, FEV (Homo sapiens, UniProt Q99581 1-238); details: protein: recombinant; tags: N-terminal GST; dsDNA, one strand shown
T7 sequence: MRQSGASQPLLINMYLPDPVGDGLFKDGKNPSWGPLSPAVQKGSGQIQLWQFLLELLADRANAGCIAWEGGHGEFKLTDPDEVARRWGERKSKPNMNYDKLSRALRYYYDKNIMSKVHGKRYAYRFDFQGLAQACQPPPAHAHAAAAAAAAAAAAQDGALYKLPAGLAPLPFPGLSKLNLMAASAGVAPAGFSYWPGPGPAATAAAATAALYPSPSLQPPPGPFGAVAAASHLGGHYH
Procedure, shortened: as §1

ETV5 = ETV5 (Homo sapiens, UniProt P41161 1-510); details: protein: recombinant; tags: N-terminal GST; dsDNA, one strand shown
Chain of ETV5 (P41161 whole entry): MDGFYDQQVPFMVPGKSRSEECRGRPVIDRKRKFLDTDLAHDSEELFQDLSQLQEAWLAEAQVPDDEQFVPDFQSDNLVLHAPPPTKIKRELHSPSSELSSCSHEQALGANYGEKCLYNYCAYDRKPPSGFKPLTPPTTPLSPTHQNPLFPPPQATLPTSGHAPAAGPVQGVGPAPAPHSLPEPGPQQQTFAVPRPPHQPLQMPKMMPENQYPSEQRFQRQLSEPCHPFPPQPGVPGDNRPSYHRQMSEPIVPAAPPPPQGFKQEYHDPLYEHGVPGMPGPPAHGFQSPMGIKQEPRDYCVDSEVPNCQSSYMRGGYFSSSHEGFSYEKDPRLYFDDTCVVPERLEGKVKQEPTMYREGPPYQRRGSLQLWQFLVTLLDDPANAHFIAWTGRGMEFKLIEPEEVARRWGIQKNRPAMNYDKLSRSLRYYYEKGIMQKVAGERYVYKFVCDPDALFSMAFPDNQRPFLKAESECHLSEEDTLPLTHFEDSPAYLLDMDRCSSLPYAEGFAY
Procedure, shortened: as §1

HSF1 = HSF1 (Homo sapiens, UniProt Q00613 1-529); details: protein: recombinant; tags: N-terminal GST; chain copies: 3; dsDNA, one strand shown
Chain of HSF1 (Q00613 whole entry): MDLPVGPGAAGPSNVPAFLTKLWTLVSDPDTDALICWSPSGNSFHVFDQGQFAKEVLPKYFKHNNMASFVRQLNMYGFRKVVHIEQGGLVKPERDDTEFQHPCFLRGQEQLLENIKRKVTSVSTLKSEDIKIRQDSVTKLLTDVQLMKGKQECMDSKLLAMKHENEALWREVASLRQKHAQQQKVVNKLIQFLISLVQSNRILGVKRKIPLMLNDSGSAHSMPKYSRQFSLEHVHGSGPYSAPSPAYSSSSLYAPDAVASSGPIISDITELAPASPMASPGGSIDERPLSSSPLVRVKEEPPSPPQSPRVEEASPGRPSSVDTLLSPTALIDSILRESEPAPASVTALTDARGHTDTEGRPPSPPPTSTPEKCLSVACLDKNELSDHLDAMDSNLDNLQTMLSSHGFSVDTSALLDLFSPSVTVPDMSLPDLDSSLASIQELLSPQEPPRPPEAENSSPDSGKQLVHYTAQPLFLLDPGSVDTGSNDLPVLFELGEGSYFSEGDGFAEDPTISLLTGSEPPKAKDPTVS
Procedure, shortened: as §1

SPIC = target: T8, SPIC (Homo sapiens, UniProt Q8N5J4 1-248); details: protein: recombinant; tags: N-terminal GST; dsDNA, one strand shown
T8 sequence: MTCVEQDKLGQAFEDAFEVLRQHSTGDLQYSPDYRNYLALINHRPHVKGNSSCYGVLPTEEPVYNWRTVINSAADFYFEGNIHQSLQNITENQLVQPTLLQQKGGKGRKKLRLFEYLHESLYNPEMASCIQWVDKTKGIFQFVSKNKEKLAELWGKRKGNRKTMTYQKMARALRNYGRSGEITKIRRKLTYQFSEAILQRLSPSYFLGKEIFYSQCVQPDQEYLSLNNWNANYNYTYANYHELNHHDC
Procedure, shortened: as §1

ELF4 = ELF4 (Homo sapiens, UniProt Q99607 1-663); details: protein: recombinant; tags: N-terminal GST; dsDNA, one strand shown
Chain of ELF4 (Q99607 whole entry): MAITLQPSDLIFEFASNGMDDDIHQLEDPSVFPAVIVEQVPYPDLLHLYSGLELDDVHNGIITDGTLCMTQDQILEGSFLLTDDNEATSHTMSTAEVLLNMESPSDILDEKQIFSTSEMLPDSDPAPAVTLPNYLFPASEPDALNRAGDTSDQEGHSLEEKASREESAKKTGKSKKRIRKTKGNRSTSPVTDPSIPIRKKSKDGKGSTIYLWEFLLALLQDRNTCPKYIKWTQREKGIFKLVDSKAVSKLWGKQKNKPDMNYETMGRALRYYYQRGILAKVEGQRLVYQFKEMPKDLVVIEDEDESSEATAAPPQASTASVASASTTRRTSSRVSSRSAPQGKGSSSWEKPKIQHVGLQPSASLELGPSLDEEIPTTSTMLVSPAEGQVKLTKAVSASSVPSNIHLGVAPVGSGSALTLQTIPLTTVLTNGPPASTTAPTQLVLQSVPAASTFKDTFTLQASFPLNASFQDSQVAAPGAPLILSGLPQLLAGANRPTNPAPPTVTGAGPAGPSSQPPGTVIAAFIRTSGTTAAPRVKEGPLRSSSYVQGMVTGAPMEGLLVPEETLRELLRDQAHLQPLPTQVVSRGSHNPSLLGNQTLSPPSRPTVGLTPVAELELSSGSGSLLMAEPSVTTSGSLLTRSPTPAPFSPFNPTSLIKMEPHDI
Procedure, shortened: as §1

ELK4 = target: T9, ELK4 (Homo sapiens, UniProt P28324-2 1-405); details: protein: recombinant; tags: N-terminal GST; dsDNA, one strand shown
T9 sequence: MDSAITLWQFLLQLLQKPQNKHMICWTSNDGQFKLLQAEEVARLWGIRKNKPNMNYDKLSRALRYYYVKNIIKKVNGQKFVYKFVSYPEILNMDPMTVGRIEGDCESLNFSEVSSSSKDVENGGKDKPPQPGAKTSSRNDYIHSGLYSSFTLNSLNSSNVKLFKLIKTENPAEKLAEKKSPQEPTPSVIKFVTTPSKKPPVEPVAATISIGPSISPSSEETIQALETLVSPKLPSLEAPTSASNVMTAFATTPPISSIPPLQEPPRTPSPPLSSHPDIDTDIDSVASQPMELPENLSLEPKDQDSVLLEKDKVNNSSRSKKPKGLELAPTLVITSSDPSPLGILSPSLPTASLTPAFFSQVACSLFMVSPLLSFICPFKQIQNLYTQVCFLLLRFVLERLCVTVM
Procedure, shortened: as §1

ETV2 = target: T10, ETV2 (Homo sapiens, UniProt O00321 1-342); details: protein: recombinant; tags: N-terminal GST; dsDNA, one strand shown
T10 sequence: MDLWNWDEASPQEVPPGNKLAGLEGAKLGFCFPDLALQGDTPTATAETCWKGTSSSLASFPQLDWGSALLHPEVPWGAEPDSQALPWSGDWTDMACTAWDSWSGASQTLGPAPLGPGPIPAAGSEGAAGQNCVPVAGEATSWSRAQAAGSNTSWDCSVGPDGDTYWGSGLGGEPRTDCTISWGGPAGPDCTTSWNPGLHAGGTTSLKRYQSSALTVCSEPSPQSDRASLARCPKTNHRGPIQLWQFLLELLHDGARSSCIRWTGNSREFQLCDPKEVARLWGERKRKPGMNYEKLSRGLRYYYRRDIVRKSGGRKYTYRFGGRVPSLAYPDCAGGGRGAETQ
Procedure, shortened: as §1

ELF3 = target: T11, ELF3 (Homo sapiens, UniProt P78545 1-371); details: protein: recombinant; tags: N-terminal GST; dsDNA, one strand shown
T11 sequence: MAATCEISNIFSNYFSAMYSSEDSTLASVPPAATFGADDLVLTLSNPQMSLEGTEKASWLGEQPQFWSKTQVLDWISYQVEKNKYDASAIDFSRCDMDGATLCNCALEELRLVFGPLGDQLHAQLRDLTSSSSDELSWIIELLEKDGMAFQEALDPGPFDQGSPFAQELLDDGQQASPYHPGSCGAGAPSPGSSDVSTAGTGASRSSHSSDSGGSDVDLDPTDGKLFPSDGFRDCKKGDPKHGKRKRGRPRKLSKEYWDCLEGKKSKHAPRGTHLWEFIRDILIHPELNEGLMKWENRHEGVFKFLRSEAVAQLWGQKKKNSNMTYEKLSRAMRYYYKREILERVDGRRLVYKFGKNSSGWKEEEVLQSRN
Procedure, shortened: as §1

CRX = CRX (Homo sapiens, UniProt O43186 1-299); details: protein: recombinant; tags: N-terminal GST; dsDNA, one strand shown
Chain of CRX (O43186 whole entry): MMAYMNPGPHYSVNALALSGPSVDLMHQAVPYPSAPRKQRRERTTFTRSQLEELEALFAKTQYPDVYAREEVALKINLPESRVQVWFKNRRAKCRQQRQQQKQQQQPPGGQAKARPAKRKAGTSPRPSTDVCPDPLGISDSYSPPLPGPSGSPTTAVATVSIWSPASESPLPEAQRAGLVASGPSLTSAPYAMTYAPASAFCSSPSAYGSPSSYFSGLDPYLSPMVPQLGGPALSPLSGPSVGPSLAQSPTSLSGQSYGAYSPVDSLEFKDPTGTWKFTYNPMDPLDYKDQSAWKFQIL
Procedure, shortened: as §1

ETV1 = ETV1 (Homo sapiens, UniProt P50549 1-477); details: protein: recombinant; tags: N-terminal GST; dsDNA, one strand shown
Chain of ETV1 (P50549 whole entry): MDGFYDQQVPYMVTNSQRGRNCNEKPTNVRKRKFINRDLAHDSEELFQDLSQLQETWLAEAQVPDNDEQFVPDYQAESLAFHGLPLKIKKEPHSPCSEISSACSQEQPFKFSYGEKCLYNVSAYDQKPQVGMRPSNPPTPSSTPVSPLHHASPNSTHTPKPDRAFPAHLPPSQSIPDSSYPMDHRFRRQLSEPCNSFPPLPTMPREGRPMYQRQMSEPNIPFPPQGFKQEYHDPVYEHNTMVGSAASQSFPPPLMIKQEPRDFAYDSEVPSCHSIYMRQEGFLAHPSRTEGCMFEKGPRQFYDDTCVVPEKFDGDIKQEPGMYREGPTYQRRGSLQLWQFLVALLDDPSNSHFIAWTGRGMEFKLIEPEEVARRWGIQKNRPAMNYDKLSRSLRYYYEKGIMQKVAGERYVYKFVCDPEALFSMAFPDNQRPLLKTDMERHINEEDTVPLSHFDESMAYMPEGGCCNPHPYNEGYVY
Procedure, shortened: as §1

## TCTAAC
FLI1
  binding signal: 1.18 fold enrichment (6-mer frequency, TF over GST control)
ELK1
  binding signal: 1.28 fold enrichment (6-mer frequency, TF over GST control)
GABPA
  binding signal: 1.16 fold enrichment (6-mer frequency, TF over GST control)
ERG
  binding signal: 1.22 fold enrichment (6-mer frequency, TF over GST control)
ELF1
  binding signal: 1.21 fold enrichment (6-mer frequency, TF over GST control)
EHF
  binding signal: 1.16 fold enrichment (6-mer frequency, TF over GST control)
SPI1
  binding signal: 1.13 fold enrichment (6-mer frequency, TF over GST control)
SPIB
  binding signal: 1.19 fold enrichment (6-mer frequency, TF over GST control)
ELK3
  binding signal: 1.16 fold enrichment (6-mer frequency, TF over GST control)
FEV
  binding signal: 1.23 fold enrichment (6-mer frequency, TF over GST control)
ETV5
  binding signal: 1.21 fold enrichment (6-mer frequency, TF over GST control)
HSF1
  binding signal: 1.25 fold enrichment (6-mer frequency, TF over GST control)
SPIC
  binding signal: 1.07 fold enrichment (6-mer frequency, TF over GST control)
ELF4
  binding signal: 1.22 fold enrichment (6-mer frequency, TF over GST control)
ELK4
  binding signal: 1.2 fold enrichment (6-mer frequency, TF over GST control)
ETV2
  binding signal: 1.12 fold enrichment (6-mer frequency, TF over GST control)
ELF3
  binding signal: 1.23 fold enrichment (6-mer frequency, TF over GST control)
CRX
  binding signal: 1.24 fold enrichment (6-mer frequency, TF over GST control)
ETV1
  binding signal: 1.16 fold enrichment (6-mer frequency, TF over GST control)
